Activity calls are given as the source filed them.

Our source for the composite z-score, z-score and composite Z-score values is PubChem BioAssay.

Assay [1] concerns Human papillomavirus type 1a protein E7 (residues 44-93). Kind of assay: HPV1a E7 fragment binders on microarrays, primary screen, biochemical, small-molecule microarray, residues 44-93, 635 nm fluorescence (AID 1108).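 Also: E7 fragment applied at 1 µg/mL in TBST for 1 h at 4 C; score combines spot fluorescence with its signal to noise ratio.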 The following applies: small-molecule microarray binding, fluorescence 635 nm; higher = more signal.
The nature of assay [2]: modulators of HCV replicon luciferase signal, primary screen, HCV replication inhibitor project, Huh7 cells, luciferase reporter (AID 1109).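 Also: huh7 hepatoma cells harbouring a luciferase neomycin HCV replicon reporter; luciferase luminescence as measure of HCV replicon replication; test concentration not given here.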 The following applies: 48 h, higher = more signal.
Assay [3] deals with Left-right determination factor 2 (Homo sapiens) (UniProt O00292). Kind of assay: LEFTY2 binders on small-molecule microarrays, primary screen, biochemical, small-molecule microarray, 635 nm fluorescence scan (AID 1110). As to conditions: LEFTY2 binding, higher = more signal.
Assay [4] deals with Calmodulin-1 (Homo sapiens) (UniProt P0DP23). Kind of assay: CALM1 binders on microarrays, EGTA buffer, profiling panel, biochemical, small-molecule microarray, Cy5-labelled CALM1 (AID 1111).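 Also: labelled calmodulin applied in Tris saline Tween buffer holding calcium plus EGTA and DTT.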 The following applies: Cy5-CALM1 binding fluorescence, higher = more signal.
Assay [5] shares this target. Kind of assay: calcium-bound CALM1 binders on microarrays, profiling panel, artefact control for SMM control-protein annotation, biochemical, small-molecule microarray, Cy5-labelled CALM1, plus calcium (AID 1112).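 Also: score merges spot fluorescence with signal to noise from triplicate slides.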 As to conditions: Cy5-CALM1 binding fluorescence, higher = more signal.
Assay [6] can be described thus: small-molecule microarray binders of probe aWnt5a, primary screen, biochemical, biotinylated probe, 635/667 nm fluorescence (AID 1113).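 Also: score merges 667 nm fluorescence intensity with signal-to-noise per printed feature.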 As to conditions: higher = more signal.
Assay [7] is described as follows: small-molecule microarray binders of probe aShh, primary screen, biochemical, biotinylated probe, 635/667 nm fluorescence (AID 1114).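 Also: probe is biotin-labelled aShh protein from a stem cell growth factor screen; measures binding of labelled protein to compounds printed on the slide; score merges feature fluorescence at 667 nm with signal-to-noise.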 As to conditions: higher = more signal.
Assay [8] is described as follows: small-molecule microarray binders of probe aNog, primary screen, biochemical, biotinylated probe, 635/667 nm fluorescence (AID 1115).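 Also: probe is biotinylated aNog protein used at 0.15 µg/mL for 1 h at 4 C; z-score combines 667 nm fluorescence of each spot with its signal to noise.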 The following applies: higher = more signal.
In assay [9] the target is Torsin-1A-interacting protein 1 (Homo sapiens) (UniProt Q5JTV8). Kind of assay: LAP1 binders from COS7 cell lysate, primary screen, small-molecule microarray, 635/667 nm fluorescence (AID 1116). As to conditions: COS7-hLAP1 lysate binding, 635 nm fluorescence, higher = more signal.
For assay [10], the target named is Alpha-bungarotoxin (Bungarus multicinctus) (UniProt P60615). Kind of assay: alpha-bungarotoxin binders on microarray, profiling panel, artefact control for SMM control protein annotation, biochemical, small-molecule microarray, Alexa647 label, 635/667 nm fluorescence (AID 1117). As to conditions: alpha-BTX-A647 binding fluorescence, higher = more signal.
The target of another assay is Albumin (Bos taurus) (UniProt P02769). Kind of assay: bovine serum albumin binders on microarray, profiling panel, artefact control for SMM control protein annotation, biochemical, small-molecule microarray, Alexa647 label, 635/667 nm fluorescence (AID 1118).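 Also: score merges 667 nm emission intensity and signal-to-noise per printed compound spot.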 As to conditions: BSA-A647 binding, fluorescence 635 nm, higher = more signal.
Assay [11] in a line: small-molecule microarray binders of probe aXIP, primary screen, biochemical, NeuroSMM set, 635/667 nm fluorescence (AID 1119).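 Also: probe is the protein aXip251-270 applied at 1 µg/mL to compound-printed slides; binding of probe to printed compounds measured as 667 nm fluorescence plus signal to noise.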 As to conditions: higher = more signal, called active from +8 up or from −8 down.
A short description of assay [12]: small-molecule binders of probe aNOTCH3, primary screen, biochemical, small-molecule microarray, 635/667 nm fluorescence (AID 1120).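 Also: probe is a biotin-tagged antibody raised against NOTCH3 rather than NOTCH3 protein; score merges spot fluorescence near 667 nm with spot signal to noise.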 The following applies: higher = more signal.
Assay [13] is described as follows: small-molecule binders of probe aNOTCH2, primary screen, biochemical, small-molecule microarray, 635/667 nm fluorescence (AID 1121).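 Also: score merges feature fluorescence read at 667 nm with its signal to noise.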 As to conditions: higher = more signal.
Assay [14] concerns the target Carbonic anhydrase 2 (Homo sapiens) (UniProt P00918). Kind of assay: CAII small-molecule binders, profiling panel, biochemical, small-molecule microarray, Alexa647-labelled CAII (AID 1122). The following applies: CAII-A647 binding fluorescence, higher = more signal.
A short description of assay [15]: COS7 lysate on small-molecule microarray, probe aHis, 635 nm (AID 1123).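 Also: z-score combines 667nm fluorescence intensity with signal-to-noise per printed compound spot.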 The following applies: COS7 cell lysate, fluorescence, higher = more signal.
The nature of assay [16]: compound binding in COS7 lysate, probe aLAP1, primary screen, cell lysate, small-molecule microarray (AID 1124).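 Also: lysate comes from COS7 cells expressing LAP1 and is applied at 0.3 µg/mL; score merges spot fluorescence near 667 nm with signal-to-noise over triplicate slides.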 As to conditions: probe aLAP1, fluorescence, higher = more signal.
The test system of another assay is Sam68 (KHDRBS1). Kind of assay: Sam68 small-molecule binders, primary screen, biochemical, small-molecule microarray, 635 nm fluorescence (AID 1125).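 Also: score merges 667 nm channel intensity with signal to noise over triplicate slides.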 The following applies: small-molecule microarray binding, higher = more signal.
The subject of assay [17] is Chordin-like protein 2 (CHRDL2). Kind of assay: CHRDL2 small-molecule binders, primary screen, biochemical, small-molecule microarray, 635 nm fluorescence (AID 1126).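 Also: printed compound slides probed with Chrdl2 protein at 4 µg/mL for 1 h at 4 C; score merges 667 nm emission intensity with signal to noise over three replicate slides.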 As to conditions: small-molecule microarray binding, fluorescence 635 nm; higher = more signal.
Assay [18] deals with Concanavalin-A (Canavalia ensiformis) (UniProt P02866). Kind of assay: ConA small-molecule binders, primary screen, artefact control for SMM control protein annotation, biochemical, small-molecule microarray, Alexa647 label, 635 nm (AID 1127).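 Also: z combines 667 nm emission intensity with signal-to-noise across three replicate slides.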 As to conditions: ConA-A647 binding fluorescence, higher = more signal.
Chain of Concanavalin-A (Canavalia ensiformis) (P02866 whole entry, looked up): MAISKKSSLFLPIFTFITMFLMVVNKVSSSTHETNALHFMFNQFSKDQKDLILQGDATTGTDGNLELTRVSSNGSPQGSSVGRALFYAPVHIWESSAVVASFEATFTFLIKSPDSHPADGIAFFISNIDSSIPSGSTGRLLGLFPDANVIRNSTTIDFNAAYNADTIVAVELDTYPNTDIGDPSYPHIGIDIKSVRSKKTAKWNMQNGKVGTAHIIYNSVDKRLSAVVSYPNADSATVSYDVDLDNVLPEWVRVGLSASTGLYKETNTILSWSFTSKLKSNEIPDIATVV

Chain of Albumin (Bos taurus) (P02769 whole entry, looked up): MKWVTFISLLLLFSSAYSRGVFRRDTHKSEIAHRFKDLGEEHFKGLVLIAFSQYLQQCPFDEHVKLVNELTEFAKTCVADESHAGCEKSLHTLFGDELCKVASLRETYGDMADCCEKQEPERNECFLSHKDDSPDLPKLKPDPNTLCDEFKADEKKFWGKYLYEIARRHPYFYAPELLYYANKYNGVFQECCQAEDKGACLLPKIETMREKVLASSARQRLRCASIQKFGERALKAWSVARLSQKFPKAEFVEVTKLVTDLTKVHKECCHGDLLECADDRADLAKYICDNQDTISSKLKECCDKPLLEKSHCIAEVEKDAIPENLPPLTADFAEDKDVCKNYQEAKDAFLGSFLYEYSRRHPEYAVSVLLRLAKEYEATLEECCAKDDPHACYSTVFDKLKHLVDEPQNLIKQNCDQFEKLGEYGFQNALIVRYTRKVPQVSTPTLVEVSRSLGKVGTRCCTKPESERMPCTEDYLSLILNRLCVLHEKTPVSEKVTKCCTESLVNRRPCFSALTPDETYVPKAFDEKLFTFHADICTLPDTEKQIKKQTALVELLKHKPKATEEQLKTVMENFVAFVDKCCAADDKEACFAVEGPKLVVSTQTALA
Chain of Torsin-1A-interacting protein 1 (Homo sapiens) (Q5JTV8 whole entry, looked up): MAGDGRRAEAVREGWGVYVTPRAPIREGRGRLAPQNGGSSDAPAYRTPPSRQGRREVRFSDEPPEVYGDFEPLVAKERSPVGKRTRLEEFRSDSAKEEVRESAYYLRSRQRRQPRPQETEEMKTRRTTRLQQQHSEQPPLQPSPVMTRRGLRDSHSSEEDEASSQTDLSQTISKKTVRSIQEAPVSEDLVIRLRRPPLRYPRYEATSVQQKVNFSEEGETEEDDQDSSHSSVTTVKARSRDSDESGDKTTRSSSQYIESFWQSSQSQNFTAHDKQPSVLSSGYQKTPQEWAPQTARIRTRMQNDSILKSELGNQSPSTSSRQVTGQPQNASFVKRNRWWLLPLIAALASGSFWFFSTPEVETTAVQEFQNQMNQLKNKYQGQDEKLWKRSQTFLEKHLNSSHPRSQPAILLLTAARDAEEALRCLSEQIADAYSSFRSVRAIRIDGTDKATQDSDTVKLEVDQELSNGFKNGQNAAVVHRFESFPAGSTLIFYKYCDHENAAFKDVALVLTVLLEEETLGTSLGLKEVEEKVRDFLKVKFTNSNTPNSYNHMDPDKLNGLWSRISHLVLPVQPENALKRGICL
Chain of Alpha-bungarotoxin (Bungarus multicinctus) (P60615 whole entry, looked up): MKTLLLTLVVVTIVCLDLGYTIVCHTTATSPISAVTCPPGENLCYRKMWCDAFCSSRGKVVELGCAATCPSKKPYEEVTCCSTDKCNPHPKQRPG
Chain of Left-right determination factor 2 (Homo sapiens) (O00292 whole entry, looked up): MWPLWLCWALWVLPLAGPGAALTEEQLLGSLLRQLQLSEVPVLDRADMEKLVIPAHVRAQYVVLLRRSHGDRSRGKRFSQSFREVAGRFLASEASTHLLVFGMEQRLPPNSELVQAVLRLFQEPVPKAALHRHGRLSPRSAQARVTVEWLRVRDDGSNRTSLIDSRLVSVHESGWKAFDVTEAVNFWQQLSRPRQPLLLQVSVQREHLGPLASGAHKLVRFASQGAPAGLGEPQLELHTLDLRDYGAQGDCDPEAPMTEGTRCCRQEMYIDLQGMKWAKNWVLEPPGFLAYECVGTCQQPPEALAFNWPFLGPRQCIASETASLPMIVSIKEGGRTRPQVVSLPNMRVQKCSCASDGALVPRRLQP

`C=C[C@@H](OC)[C@H](OC(=O)Nc1ccc(OC)cc1)c1ccc(OC)c(O)c1`: the composite z-score in assay [1] is -0.546; in assay [3], -1.86; in [4], -0.56; in [5], -0.194; in [6], -0.154; in assay [7], -0.367. The composite z-score in assay [8] was -0.45; in assay [9], -0.386; in [10], -0.382; with Albumin (Bos taurus), -0.787; in [12] it was -0.246; in assay [13], -0.203. Also, the composite z-score in assay [14] was 0.415; in assay [15], 1.36; in [16], 0.0218; in the assay with Sam68 (KHDRBS1), -0.853; in [17], -0.96; in [18], -0.613. Moreover, the z-score in assay [2] was determined as 0.15. Moreover, the composite Z-score in [11] was 0.43 (inactive).
Consider `O=C1C[C@@](C(=O)NCC(F)(F)F)(c2ccc([N+](=O)[O-])cc2)[C@@H](c2ccc(CO)cc2)N1CC12CC3CC(CC(C3)C1)C2`, for which the composite z-score worked out at 0.913 in assay [1]; 0.309 in assay [3]; 0.835 in assay [4]; 0.569 in assay [5]; 0.0044 in assay [6]; 0.315 in assay [7]. For the same compound, the composite z-score in assay [8] is 0.542; in [9], 1.31; in assay [10], 0.987; with Albumin (Bos taurus), -0.191; in assay [12] it was 0.6; in assay [13], 0.0345. Further, the composite z-score in assay [14] was 0.502; in [15], 2.17; in assay [16], -0.0251; in the assay with Sam68 (KHDRBS1) it was 1.29; in assay [17], 0.297; in assay [18], 1.13. The compound further registered a z-score in assay [2] of -3.33. In assay [11], the composite Z-score was 1.68 (inactive).
With `[N-]=[N+]=NCc1ccccc1[C@@H]1OC(c2ccc(OCCCO)cc2)=N[C@]1(Cc1ccccc1)C(=O)NCCN1CCOCC1`, the composite z-score in assay [1] was found to be 1.42; in [3], 0.133; in [4], 1.2; in assay [5] it was 0.558; in [6], 0.0825; in assay [7], 0.1. Further, the composite z-score stood at 0.684 in [8]; 0.946 in assay [9]; 0.63 in [10]; 0.501 with Albumin (Bos taurus); 0.369 in [12]; 0.128 in assay [13]. Further, the composite z-score in assay [14] is 0.676; in assay [15], 1.98; in [16], 0.994; in the assay on Sam68 (KHDRBS1), 1.18; in assay [17], 0.325; in [18] it was 1.12. Further, in [2], the z-score was -2.37. Also, in [11], the composite Z-score was -0.016 (inactive).
As to `C=C(CCCC)/C(=C/C[C@H](OC(C)=O)c1ccc(OCCO)cc1)c1cc(C(=O)OC)ccc1OC`, the composite z-score in assay [1] was 1.37; in [3], -0.399; in assay [4] it was 0.142; in [5], -0.212; in assay [6] it was 0.027; in [7], -0.221. In addition, the composite z-score in [8] is -0.132; in [9], 0.405; in assay [10], 0.558; with Albumin (Bos taurus) it was 0.891; in [12] it was 0.0297; in assay [13] it was -0.0743. For the same compound, the composite z-score is 0.663 in assay [14]; 1.49 in assay [15]; 0.561 in [16]; 1.17 with Sam68 (KHDRBS1); -0.15 in assay [17]; 0.366 in assay [18]. The z-score in assay [2] was -1.69. Further, the composite Z-score in assay [11] is 0.414 (inactive).
For `O=C(CS)NCCCCCNC(=O)[C@@H]1C[C@@H]2C(=O)N[C@@H](Cc3ccccc3)C(=O)N2[C@@H]1c1cccc(OCCO)c1`, the composite z-score was 1.41 in assay [1]; 0.705 in [3]; 1.94 in assay [4]; -0.0675 in assay [5]; -0.302 in assay [6]; -0.482 in assay [7]. Also, the composite z-score in assay [8] was -0.458; in assay [9], 1.08; in assay [10] it was 1.54; with Albumin (Bos taurus) it was -0.884; in [12], -0.638; in assay [13] it was -0.446. Further, the composite z-score in assay [14] came out at 0.665; in [15], 2.7; in [16], 0.426; in the assay on Sam68 (KHDRBS1) it was 1.34; in assay [17], 0.914; in [18] it was 1.13. In addition, in assay [2], the z-score stood at 0.266. Also, in [11], the composite Z-score was -0.32 (inactive).
In the case of `C=C(COC)/C(=C/C[C@@H](OC(=O)c1ccncc1)c1ccccc1OCCO)c1cc(C(=O)OC)ccc1OC`, the composite z-score in [1] was -0.553; in [3], -0.934; in [4] it was -0.188; in assay [5], -0.66; in assay [6] it was -0.107; in assay [7], -0.0849. The composite z-score in assay [8] is 0.0471; in [9] it was 0.332; in [10], -0.626; with Albumin (Bos taurus) it was 0.247; in [12], -0.171; in assay [13] it was -0.132. In addition, the composite z-score in assay [14] is 0.803; in [15] it was 0.107; in assay [16], 0.748; with Sam68 (KHDRBS1), -0.227; in assay [17] it was -1.12; in assay [18], -0.71. Besides, in assay [2], the z-score is -2.5. The composite Z-score in assay [11] was -0.476 (inactive).
